Some test systems named below: SR leukemia; RPMI-8226 leukemia; OVCAR-8 ovarian; OVCAR-5 ovarian; OVCAR-4 ovarian; SK-OV-3 ovarian; IGROV1 ovarian; OVCAR-3 ovarian; HS 578T breast; NCI/ADR-RES ovarian.
What all share (assay): NCI-60 one-dose screen, 48 h (100 = growth as untreated, 0 = no growth, -100 = all killed)
Conditions in all cases: 10 µM

The text below walks through data of PubChem BioAssay (NCI).

The panel holds about 83,000 compounds, 20% with a hit somewhere; the sample as a whole holds those more often.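 Testing used 96-well plates and a 48-hour single-concentration exposure. Example: -40 means 40% of the starting cells died.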 Values without a mark were called inactive. Calls of active or inactive are those of the source. How the source made its calls: active means growth percent below 10; inactive means the rest.

In the case of `COc1ccc(CN2[C@H](C(=O)NCc3ccc(C(=O)NO)cc3)Cc3c([nH]c4ccccc34)[C@H]2C2CC2)cc1`, the growth in the assay with SR leukemia was 25.5%; with RPMI-8226 leukemia, 47.3%; with OVCAR-8 ovarian it was 39.3%; in the assay with OVCAR-5 ovarian, 34.4%; in the assay with OVCAR-4 ovarian it was 51.8%; in the assay with SK-OV-3 ovarian it was 62%. The growth with IGROV1 ovarian was 50.5%; with OVCAR-3 ovarian, 48.7%; in the assay on HS 578T breast, 32.6%; in the assay on NCI/ADR-RES ovarian it was 84%.
In the case of `CC(C)Sc1nc(NC2CC2)c(C#N)c(-c2ccccc2)n1`, the growth in the assay with SR leukemia is 99.8%; with RPMI-8226 leukemia, 94.2%; in the assay on OVCAR-8 ovarian, 30.8%; in the assay with OVCAR-5 ovarian it was 92%; in the assay on OVCAR-4 ovarian, 27.6%; in the assay with SK-OV-3 ovarian, 88.8%. For the same compound, the growth in the assay on IGROV1 ovarian was 74%; in the assay on OVCAR-3 ovarian it was 86.5%; in the assay on HS 578T breast, 71.7%; with NCI/ADR-RES ovarian, 57.6%.
With `N#Cc1ccc(-c2nn(-c3ccc(C(=O)O)cc3)cc2CNc2ccc(Cl)cc2)cc1`, the growth in the assay on SR leukemia was 82.8%; with RPMI-8226 leukemia, 66.4%; with OVCAR-8 ovarian, 74.4%; in the assay with OVCAR-5 ovarian, 111%; with OVCAR-4 ovarian it was 85.2%; in the assay on SK-OV-3 ovarian, 123%. Moreover, the growth was 91.5% in the assay with IGROV1 ovarian, 70.3% with OVCAR-3 ovarian, 88.6% in the assay with HS 578T breast and 67.7% in the assay on NCI/ADR-RES ovarian.
In the case of `Clc1cccc(N/N=C/c2c[nH]c3ccccc23)n1`, the growth with SR leukemia was 13.7%; with RPMI-8226 leukemia it was 4.05% (active); in the assay with OVCAR-8 ovarian, 41%; in the assay on OVCAR-5 ovarian, 52.2%; in the assay on OVCAR-4 ovarian, 41.3%; with SK-OV-3 ovarian it was 63.7%. In addition, the growth with IGROV1 ovarian was -4.86% (active); with OVCAR-3 ovarian it was -12.6% (active); in the assay with HS 578T breast, 28.5%; in the assay on NCI/ADR-RES ovarian it was -4.45% (active).
Turning to `N#Cc1c(NC(=O)c2ccc(C(F)(F)F)cc2)sc2c1CCC(O)=C2`, the growth with SR leukemia is 8.2% (active); in the assay on RPMI-8226 leukemia, 9.09% (active); in the assay on OVCAR-8 ovarian, 28.9%; in the assay with OVCAR-5 ovarian, 82.8%; in the assay on OVCAR-4 ovarian, 41.6%; with SK-OV-3 ovarian it was 17.9%. Further, the growth in the assay with IGROV1 ovarian was 38.3%; with OVCAR-3 ovarian, 18.8%; in the assay with HS 578T breast, 12.3%; in the assay on NCI/ADR-RES ovarian, -33.5% (active).
Take `COc1ccc(/C(CSc2nnc(-c3c[nH]c4ccccc34)n2-c2ccccc2)=N/O)cc1`: the growth was 10.9% with SR leukemia; 9.81% (active) in the assay with RPMI-8226 leukemia; 29.7% with OVCAR-8 ovarian; 55% with OVCAR-5 ovarian; 16.8% with OVCAR-4 ovarian; 52.1% in the assay on SK-OV-3 ovarian. Further, the growth in the assay on IGROV1 ovarian is 43.1%; in the assay on OVCAR-3 ovarian it was 30.5%; in the assay on HS 578T breast, 38.8%; in the assay on NCI/ADR-RES ovarian, 38.2%.
`O=[N+]([O-])c1ccc(-c2nc(-c3ccccc3)c(-c3ccccc3)n2-c2ccc(S(=O)(=O)Nc3ncccn3)cc2)cc1`: the growth was 45% in the assay with SR leukemia; 33% in the assay with RPMI-8226 leukemia; 54.5% in the assay with OVCAR-8 ovarian; 72.8% with OVCAR-5 ovarian; 66.7% in the assay on OVCAR-4 ovarian; 104% in the assay with SK-OV-3 ovarian. For the same compound, the growth in the assay with IGROV1 ovarian was 74.3%; in the assay on OVCAR-3 ovarian, 51.7%; in the assay with HS 578T breast it was 37.3%; in the assay with NCI/ADR-RES ovarian it was 42.4%.
Turning to `Cc1ccc(/C(CSc2nnc(-c3c[nH]c4ccccc34)n2-c2ccccc2)=N/O)cc1`, the growth is 9.79% (active) in the assay on SR leukemia; -19.1% (active) with RPMI-8226 leukemia; -27.8% (active) with OVCAR-8 ovarian; -48.9% (active) in the assay with OVCAR-5 ovarian; -87.2% (active) with OVCAR-4 ovarian; 11.5% in the assay with SK-OV-3 ovarian. Also, the growth in the assay with IGROV1 ovarian is -62.4% (active); in the assay with OVCAR-3 ovarian, 14.7%; in the assay with HS 578T breast, -53.5% (active); in the assay with NCI/ADR-RES ovarian it was -68.4% (active).
`O=C(CSc1nnc(-c2c[nH]c3ccccc23)n1-c1ccccc1)Nc1ccc(C(=O)/C=C/c2cccc([N+](=O)[O-])c2)cc1`: the growth in the assay on SR leukemia is 75.2%; in the assay on RPMI-8226 leukemia, 13.9%; in the assay on OVCAR-8 ovarian, 97.2%; in the assay on OVCAR-5 ovarian, 103%; in the assay with OVCAR-4 ovarian, 84.2%; in the assay on SK-OV-3 ovarian it was 106%. The growth with IGROV1 ovarian was 82.9%; in the assay on OVCAR-3 ovarian, 103%; in the assay with HS 578T breast, 74%; with NCI/ADR-RES ovarian it was 96.3%.
For `COc1ccc2[nH]cc(/C=N/Nc3ccc(Br)cn3)c2c1`, the growth is 3.07% (active) in the assay on SR leukemia; -11.4% (active) in the assay on RPMI-8226 leukemia; 34% in the assay with OVCAR-8 ovarian; 55.3% in the assay on OVCAR-5 ovarian; 53.2% with OVCAR-4 ovarian; 65.7% in the assay on SK-OV-3 ovarian. The growth with IGROV1 ovarian is 10.3%; in the assay with OVCAR-3 ovarian, 31.1%; with HS 578T breast it was 25.8%; in the assay on NCI/ADR-RES ovarian, 7.9% (active).
On to `Cc1ccc(F)cc1N/C=c1\s/c(=C(\C#N)C(=O)Nc2ccccc2)n(-c2ccccc2)c1=O`, for which the growth was 75.4% in the assay with SR leukemia; 84.9% in the assay with RPMI-8226 leukemia; 53.9% with OVCAR-8 ovarian; 72.5% in the assay on OVCAR-5 ovarian; -26.9% (active) with OVCAR-4 ovarian; 78.1% in the assay with SK-OV-3 ovarian. The growth in the assay with IGROV1 ovarian was 61.5%; with OVCAR-3 ovarian, 99%; with HS 578T breast it was 37%; with NCI/ADR-RES ovarian, 42.6%.
On to `CCCn1c(=O)c2[nH]c(-c3ccc(OCc4nc5ccc(F)cc5[nH]4)cc3)nc2n(CCC)c1=O`, for which the growth with SR leukemia is 11.8%; with RPMI-8226 leukemia it was 16.7%; with OVCAR-8 ovarian, -41.3% (active); with OVCAR-5 ovarian it was 43.3%; in the assay on OVCAR-4 ovarian it was -2.86% (active); in the assay on SK-OV-3 ovarian, -41.3% (active). Also, the growth is 28.1% in the assay with IGROV1 ovarian, 5.45% (active) in the assay with OVCAR-3 ovarian, 0.819% (active) in the assay on HS 578T breast and 64.9% in the assay on NCI/ADR-RES ovarian.
In the case of `CCOC(=O)N/C(=C1/OCCN1C)[P+](c1ccccc1)(c1ccccc1)c1ccccc1`, the growth was 66.6% with SR leukemia; 34.2% with RPMI-8226 leukemia; 89.3% in the assay with OVCAR-8 ovarian; 85.1% in the assay on OVCAR-5 ovarian; 65.4% in the assay with OVCAR-4 ovarian; 95.1% with SK-OV-3 ovarian. In addition, the growth in the assay on IGROV1 ovarian is 62.5%; in the assay with OVCAR-3 ovarian, 84.7%; with HS 578T breast it was 62.4%; with NCI/ADR-RES ovarian it was 106%.
